Results published in article PMC5700166.

Molecular target: T1, GST-Nv-NF-kB (Ser allele) (Nematostella vectensis, UniProt A7UNT2 2-411)
T1 sequence: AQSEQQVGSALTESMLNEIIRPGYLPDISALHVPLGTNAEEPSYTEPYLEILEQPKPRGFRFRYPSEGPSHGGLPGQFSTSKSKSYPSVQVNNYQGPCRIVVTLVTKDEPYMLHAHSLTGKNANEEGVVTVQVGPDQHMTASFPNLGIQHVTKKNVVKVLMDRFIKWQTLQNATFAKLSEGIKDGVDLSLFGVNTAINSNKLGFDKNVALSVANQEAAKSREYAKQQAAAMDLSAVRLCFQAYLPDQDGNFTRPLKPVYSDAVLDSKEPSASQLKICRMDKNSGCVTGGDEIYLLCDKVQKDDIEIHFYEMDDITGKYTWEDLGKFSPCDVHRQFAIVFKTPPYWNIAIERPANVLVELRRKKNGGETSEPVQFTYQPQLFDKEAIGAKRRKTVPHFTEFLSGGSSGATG
Test: protein-binding microarray (PBM); PBM: ~300 nM protein, 6 mM HEPES pH 7.8, 80 mM KCl, 0.5 mM EDTA, 0.5 mM EGTA, 6% glycerol, 35 ng/ul poly-dIdC, 1% milk, 1 h, room temperature; Ap Aiptasia and Nv Nematostella (sea anemones) / Co Capsaspora / Aq Amphimedon (sponge) / Dm Drosophila / Hu human; RHD is the Rel homology domain; high values mean tight binding
Conditions: dsDNA, one strand shown

How did the binding signal turn out when “CCGATTAACATCAGGGGAAATGATGATGTTAATCGGGTCTTGATTCGCTTGACGCTGCTG” was run?
The binding signal was 9.61 z-score.

With “CCGATTAACATCACAACTTCCCCTGATGTTAATCGGGTCTTGATTCGCTTGACGCTGCTG” as the sequence, how does the binding signal read?
The binding signal was 9.8 z-score.

For “CCGATTAACATCACGGGGATTTATGATGTTAATCGGGTCTTGATTCGCTTGACGCTGCTG”, which binding signal is on record?
The binding signal was 8.97 z-score.

“CCGATTAACATCAGGGACTCCCCTGATGTTAATCGGGTCTTGATTCGCTTGACGCTGCTG” was tested. Which binding signal did it give?
The binding signal was 7.65 z-score.

With “CCGATTAACATCAGGGAATTACCTGATGTTAATCGGGTCTTGATTCGCTTGACGCTGCTG” as the sequence, how does the binding signal read?
Its binding signal is 9.14 z-score.

“CCGATTAACATCAGGGGGCAATATGATGTTAATCGGGTCTTGATTCGCTTGACGCTGCTG” was tested. Which binding signal did it give?
Its binding signal is 3.15 z-score.

For “CCGATTAACATCACCCACCCCCCTGATGTTAATCGGGTCTTGATTCGCTTGACGCTGCTG”, which binding signal is on record?
The binding signal was 4.5 z-score.

How did the binding signal turn out when “CCGATTAACATCAAGGGAGTCCCTGATGTTAATCGGGTCTTGATTCGCTTGACGCTGCTG” was run?
The binding signal was 4.3 z-score.

“CCGATTAACATCACTTATCCCCCTGATGTTAATCGGGTCTTGATTCGCTTGACGCTGCTG” was tested. Which binding signal did it give?
Its binding signal is 4.72 z-score.

For “CCGATTAACATCAGGACTCCCCCTGATGTTAATCGGGTCTTGATTCGCTTGACGCTGCTG”, which binding signal is on record?
The binding signal was 6.45 z-score.

For “CCGATTAACATCAGCATCCCCCCTGATGTTAATCGGGTCTTGATTCGCTTGACGCTGCTG”, which binding signal is on record?
Its binding signal is 4.67 z-score.

For “CCGATTAACATCAAAAAGTCCCCTGATGTTAATCGGGTCTTGATTCGCTTGACGCTGCTG”, which binding signal is on record?
Its binding signal is 11.1 z-score.

How did the binding signal turn out when “CCGATTAACATCAACAAAATCCCTGATGTTAATCGGGTCTTGATTCGCTTGACGCTGCTG” was run?
The binding signal was 3.66 z-score.

For “CCGATTAACATCAAGGGGGTTTCTGATGTTAATCGGGTCTTGATTCGCTTGACGCTGCTG”, which binding signal is on record?
The binding signal was 8.76 z-score.

For “CCGATTAACATCAAAAATCCCCCTGATGTTAATCGGGTCTTGATTCGCTTGACGCTGCTG”, which binding signal is on record?
Its binding signal is 12.8 z-score.

“CCGATTAACATCAGACATTCCCCTGATGTTAATCGGGTCTTGATTCGCTTGACGCTGCTG” was tested. Which binding signal did it give?
The binding signal was 8.26 z-score.

“CCGATTAACATCAGTATTTCCCATGATGTTAATCGGGTCTTGATTCGCTTGACGCTGCTG” was tested. Which binding signal did it give?
Its binding signal is 3.53 z-score.

For “CCGATTAACATCAGGACATTCCCTGATGTTAATCGGGTCTTGATTCGCTTGACGCTGCTG”, which binding signal is on record?
The binding signal was 2.96 z-score.

For “CCGATTAACATCAGGGGTATTACTGATGTTAATCGGGTCTTGATTCGCTTGACGCTGCTG”, which binding signal is on record?
The binding signal was 3.14 z-score.

For “CCGATTAACATCAATACTTCCCCTGATGTTAATCGGGTCTTGATTCGCTTGACGCTGCTG”, which binding signal is on record?
Its binding signal is 9.37 z-score.

How did the binding signal turn out when “CCGATTAACATCAAATAATACCCTGATGTTAATCGGGTCTTGATTCGCTTGACGCTGCTG” was run?
The binding signal was 5.61 z-score.

For “CCGATTAACATCAAATTTCCCACTGATGTTAATCGGGTCTTGATTCGCTTGACGCTGCTG”, which binding signal is on record?
The binding signal was 4.5 z-score.

Which binding signal does the source give for “CCGATTAACATCAGGGGGAAAAATGATGTTAATCGGGTCTTGATTCGCTTGACGCTGCTG” here?
The binding signal was 9.96 z-score.

For “CCGATTAACATCAAGGGGGATTATGATGTTAATCGGGTCTTGATTCGCTTGACGCTGCTG”, which binding signal is on record?
The binding signal was 8.59 z-score.

“CCGATTAACATCAAGGGGGATTCTGATGTTAATCGGGTCTTGATTCGCTTGACGCTGCTG” was tested. Which binding signal did it give?
The binding signal was 10.3 z-score.

With “CCGATTAACATCAAGGGGGTTTATGATGTTAATCGGGTCTTGATTCGCTTGACGCTGCTG” as the sequence, how does the binding signal read?
Its binding signal is 7.73 z-score.

How did the binding signal turn out when “CCGATTAACATCAGAGACCCCCCTGATGTTAATCGGGTCTTGATTCGCTTGACGCTGCTG” was run?
Its binding signal is 2.81 z-score.

Which binding signal does the source give for “CCGATTAACATCAAGGGGGAATATGATGTTAATCGGGTCTTGATTCGCTTGACGCTGCTG” here?
Its binding signal is 9.33 z-score.

Which binding signal does the source give for “CCGATTAACATCAAGGGGAATAATGATGTTAATCGGGTCTTGATTCGCTTGACGCTGCTG” here?
The binding signal was 8.1 z-score.

With “CCGATTAACATCAATTCTCCCCCTGATGTTAATCGGGTCTTGATTCGCTTGACGCTGCTG” as the sequence, how does the binding signal read?
The binding signal was 8.64 z-score.

For “CCGATTAACATCAGGGGGGAATATGATGTTAATCGGGTCTTGATTCGCTTGACGCTGCTG”, which binding signal is on record?
The binding signal was 7.41 z-score.

“CCGATTAACATCAGGATTACCCATGATGTTAATCGGGTCTTGATTCGCTTGACGCTGCTG” was tested. Which binding signal did it give?
The binding signal was 2.12 z-score.

For “CCGATTAACATCAACGAATTCCCTGATGTTAATCGGGTCTTGATTCGCTTGACGCTGCTG”, which binding signal is on record?
The binding signal was 4.93 z-score.

Which binding signal does the source give for “CCGATTAACATCACGTTTTCCCCTGATGTTAATCGGGTCTTGATTCGCTTGACGCTGCTG” here?
The binding signal was 10.1 z-score.

With “CCGATTAACATCAACGGATTCCCTGATGTTAATCGGGTCTTGATTCGCTTGACGCTGCTG” as the sequence, how does the binding signal read?
Its binding signal is 3.98 z-score.

With “CCGATTAACATCAGGGAAATCTATGATGTTAATCGGGTCTTGATTCGCTTGACGCTGCTG” as the sequence, how does the binding signal read?
Its binding signal is 6.44 z-score.

How did the binding signal turn out when “CCGATTAACATCAGGGGAAAGTATGATGTTAATCGGGTCTTGATTCGCTTGACGCTGCTG” was run?
The binding signal was 9.37 z-score.
